The supplement of paper PMC5662767
Structures can show the parent of a compound that is named as a salt.

System: Drosophila S2 cl14 SmoIP sensor cells
Assay: normalized SmoIP GFP fluorescence (untreated unstimulated = 0%, untreated Hh-stimulated = 100%); higher = more Smo activation sensor fluorescence
Conditions: compound concentration: 2 uM, 24 h
[1] = stimulation: Hh conditioned medium (+Hh)
[2] = stimulation: mock conditioned medium (-Hh)
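Further: flow cytometry read-out as median GFP intensity of gated cells, compounds added 30 min before Hh-conditioned or mock medium, mock-treated cells serving as unstimulated baseline.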

Structure (SMILES) | normalized SmoIP GFP fluorescence [1] | normalized SmoIP GFP fluorescence [2]
Cc1cc2c(F)c(Oc3ncnn4cc(OC[C@@H](C)O)c(C)c34)ccc2[nH]1 [Brivanib] | 97.5% | 0.489%
Nc1nc(N)c2nc(-c3cccc(O)c3)c(-c3cccc(O)c3)nc2n1 | 110% | -5.01%
CC(=O)N1CCN(CCOc2ccc(C3CCN(C4=Nn5c(nnc5C(F)(F)F)CC4)CC3)cc2)CC1 | 192% | 15%
COc1cc(Nc2ncc(F)c(Nc3ccc4c(n3)NC(=O)C(C)(C)O4)n2)cc(OC)c1OC | 112% | -1.11%
OCCOCCN1CCN(C2=Nc3ccccc3Sc3ccccc32)CC1 [Quetiapine-fumarate(Seroquel)] | 106% | -9.58%
COc1cc2c(cc1Cc1cccc(Cl)c1F)c(=O)c(C(=O)O)cn2[C@H](CO)C(C)C [Elvitegravir] | 143% | -9.22%
CN[C@@H](C)C(=O)N[C@H](C(=O)N1CCC[C@H]1C(=O)Nc1snnc1-c1ccccc1)C1CCCCC1 | 85.6% | 4.68%
COc1cc(OC)c2c(=O)[nH]c(-c3cc(C)c(OCCO)c(C)c3)nc2c1 | 112% | -3.16%
CCn1c2ccccc2c2cc(Nc3ccnc(NCCCN4CCOCC4)n3)ccc21 [ehop-016] | 100% | -3.62%
Cc1ccc(C(=O)Nc2ccc(CN3CCN(C)CC3)c(C(F)(F)F)c2)cc1C#Cc1cnc2[nH]ncc2c1 | 104% | 3.88%
C/C(=N\NC(=S)N1CCC1)c1ccccn1 | 207% | 30.1%
CN1CCc2c(c3ccccc3n2Cc2ccc(C(=O)NO)cc2)C1 [tubastatin-a-hcl] | 101% | -1.83%
CCN(CC)CC#CCOC(=O)C(O)(c1ccccc1)C1CCCCC1 (stereo not given) [oxybutynin-chloride] | 108% | -1.12%
COc1cc2c(N3CCN(C(=O)Nc4ccc(OC(C)C)cc4)CC3)ncnc2cc1OCCCN1CCCCC1 [Tandutinib-(MLN518)] | 99.7% | 1.89%
CC(C)NCC(O)COc1cccc2ccccc12 (stereo not given) [propranolol-hcl] | 111% | -1.63%
